# Reference: PubChem BioAssay (EPA / NIEHS)
# Calls of active or inactive are those of the source. How the source made its calls: active means hit-call score of the fitted dose curve at least 0.9, where 1 is the maximum; inactive means score below 0.9.
# Read-out: cysteine-aspartic acid protease (CASP8), CASP8 (gene 841)
# Assay: LTEA_HepaRG_CASP8: Life Technologies and Expression Analysis (LTEA) Assay for cysteine-aspartic acid protease (CASP8) using HepaRG (AID 2283480)
# Conditions: mRNA level, 48 h; actives raise or lower the signal
# In short: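 Concentration-response in duplicate up to 100 uM (half-log steps, 0.5% DMSO) on differentiated HepaRG cultures for 48 h. Expression change of CASP8 mRNA is determined by TaqMan qRT-PCR with housekeeping-gene normalization.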
Compound,outcome,AC50
Cc1cc(C)nc(Nc2ccccc2)n1,inactive,–
C=C(C)CN(CC)c1c([N+](=O)[O-])cc(C(F)(F)F)cc1[N+](=O)[O-],inactive,–
Cc1ccc(N=CN(C)C=Nc2ccc(C)cc2C)c(C)c1,inactive,–
CN=C=S,inactive,–
CC(C)=CC1C(C(=O)OCc2coc(Cc3ccccc3)c2)C1(C)C (stereo unspecified),inactive,–
CCCCOCN(C(=O)CCl)c1c(CC)cccc1CC,inactive,–
COCC(=O)N(c1c(C)cccc1C)C(C)C(=O)OC (stereo unspecified),inactive,–
CSC(=O)c1c(C(F)F)nc(C(F)(F)F)c(C(=O)SC)c1CC(C)C,inactive,–
COc1cc(Cl)c(OC)cc1Cl,inactive,–
CC(C)N1C(=O)c2ccccc2NS1(=O)=O,inactive,–
CCOP(=S)(OCC)Oc1nc(Cl)n(C(C)C)n1,inactive,–
Clc1nc(Cl)nc(Nc2ccccc2Cl)n1,inactive,–
CC1(C)C(C(=O)OC(C#N)c2cccc(Oc3ccccc3)c2)C1(C)C (stereo unspecified),inactive,–
COP(=O)(OC)O/C(C)=C/C(=O)N(C)C,inactive,–
COc1ccc(-c2ccccc2)cc1NNC(=O)OC(C)C,inactive,–
OC(c1ccc(Cl)cc1)(c1ccc(Cl)cc1)C(Cl)(Cl)Cl,–,50 µM (active)
CCCC(=NOCC)C1=C(O)CC(CC(C)SCC)CC1=O (stereo unspecified),inactive,–
COc1cc(OC)nc(NC(=O)NS(=O)(=O)c2ncccc2OCC(F)(F)F)n1,inactive,–
CO/N=C(/C1=NOCCO1)c1ccccc1Oc1ncnc(Oc2ccccc2Cl)c1F,inactive,–
CCN(CC)C(=O)C(C)Oc1cccc2ccccc12 (stereo unspecified),inactive,–
CCCCC(C#N)(Cn1cncn1)c1ccc(Cl)cc1 (stereo unspecified),inactive,–
